Compound activity deposited in PubChem BioAssay by National Center for Advancing Translational Sciences (NCATS).
KDM5B inhibitor: KDM5B demethylase inhibition; Q9UGL1; KDM5B demethylase, FDH-coupled NADH fluorescence (FDH is formaldehyde dehydrogenase); Potency, µM (titrated, usually from 57.7 µM), hits mostly inhibitors; hit rate 2.6% among 220,000; active = well fitted inhibition curve with a large enough effect; also: 0% is about no effect; nearly all actives have a fitted effect of over 70% in size
Target sequence (Q9UGL1 whole entry, looked up): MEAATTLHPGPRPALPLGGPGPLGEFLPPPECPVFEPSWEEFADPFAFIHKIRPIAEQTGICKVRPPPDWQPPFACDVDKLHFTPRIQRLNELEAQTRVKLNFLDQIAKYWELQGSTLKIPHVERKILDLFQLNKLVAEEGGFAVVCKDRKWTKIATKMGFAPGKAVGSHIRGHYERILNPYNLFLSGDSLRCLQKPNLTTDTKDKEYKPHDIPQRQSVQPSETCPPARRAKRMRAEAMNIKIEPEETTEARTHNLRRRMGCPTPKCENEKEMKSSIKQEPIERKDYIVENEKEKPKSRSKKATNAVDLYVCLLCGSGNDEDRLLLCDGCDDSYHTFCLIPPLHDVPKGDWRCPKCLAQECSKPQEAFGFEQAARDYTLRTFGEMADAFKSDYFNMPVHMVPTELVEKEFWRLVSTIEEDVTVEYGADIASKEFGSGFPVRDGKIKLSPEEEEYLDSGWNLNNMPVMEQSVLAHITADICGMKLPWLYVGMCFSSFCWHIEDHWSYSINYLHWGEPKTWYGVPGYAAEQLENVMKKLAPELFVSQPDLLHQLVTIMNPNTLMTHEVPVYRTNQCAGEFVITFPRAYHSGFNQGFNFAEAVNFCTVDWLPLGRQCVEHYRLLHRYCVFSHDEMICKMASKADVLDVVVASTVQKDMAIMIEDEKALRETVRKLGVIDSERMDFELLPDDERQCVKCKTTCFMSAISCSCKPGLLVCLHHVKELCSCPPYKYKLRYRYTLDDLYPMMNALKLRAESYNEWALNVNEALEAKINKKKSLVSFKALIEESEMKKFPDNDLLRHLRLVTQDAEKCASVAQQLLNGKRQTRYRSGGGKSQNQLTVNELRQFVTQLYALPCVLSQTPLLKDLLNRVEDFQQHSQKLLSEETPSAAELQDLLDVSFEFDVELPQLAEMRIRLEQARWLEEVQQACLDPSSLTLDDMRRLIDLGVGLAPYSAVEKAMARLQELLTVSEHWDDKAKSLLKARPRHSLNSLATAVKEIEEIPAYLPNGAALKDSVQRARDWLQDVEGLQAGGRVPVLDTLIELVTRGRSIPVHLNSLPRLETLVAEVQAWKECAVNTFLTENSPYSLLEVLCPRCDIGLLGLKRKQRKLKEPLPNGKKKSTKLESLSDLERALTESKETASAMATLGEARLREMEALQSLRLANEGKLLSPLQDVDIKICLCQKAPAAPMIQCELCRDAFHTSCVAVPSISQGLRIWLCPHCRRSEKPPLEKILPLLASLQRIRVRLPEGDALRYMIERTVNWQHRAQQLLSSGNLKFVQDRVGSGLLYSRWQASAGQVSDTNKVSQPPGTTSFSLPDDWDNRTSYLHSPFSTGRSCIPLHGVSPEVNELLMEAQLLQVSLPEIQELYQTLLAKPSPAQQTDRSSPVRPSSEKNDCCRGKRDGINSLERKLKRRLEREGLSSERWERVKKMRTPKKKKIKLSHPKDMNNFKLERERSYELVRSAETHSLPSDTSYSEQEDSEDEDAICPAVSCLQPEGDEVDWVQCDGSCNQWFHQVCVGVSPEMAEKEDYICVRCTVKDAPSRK
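qHTS format, multiple compound concentrations. Buffer 50 mM HEPES pH 7.5/0.01% Tween-20; 200 nM KDM5BΔAP final; 10 min compound preincubation; substrate-mix levels 12.5 µM peptide, 25 µM α-KG, 0.25 mM NAD⁺; 30 min RT; ΔRFU.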
Numbers without * were called inactive; i = inactive. The entries come from a sample that favours hits as a whole. Potency is read from the fitted curve at half-maximal effect.

SMILES	KDM5B inhibitor
CN(CCCNC(=O)CN1CC2CC(C1)[C@H]1CCCC(=O)N1C2)C1CCCCC1 (some centres undefined)	i
Oc1ccc(-c2nc(C3CC3)nc3c2CCN(CC2CCCCC2)CC3)cc1	i
COc1ccc(/C=C(/C#N)C(=O)Nc2ccc(C34CC5CC(CC(c6ccccc6)(C5)C3)C4)cc2)cc1	i
CCOCC(=O)N1CCC(Oc2ncccc2C(=O)N2CCCCC2)C1 (centres undefined)	i
COCc1nnc2n1CCC(NC(=O)c1ccco1)CC2 (centres undefined)	i
Cc1noc2nc(C3CC3)cc(C(=O)NCc3ccc4c(c3)OCCO4)c12	i
Cc1cccc(CN2CC(N(Cc3cccnc3)S(C)(=O)=O)C2)c1	i
COc1ccc(C(=O)Nc2ccc(Br)cc2C)cc1Cl	i
CN1C(=O)c2ccccc2NC1c1cc2ccccc2[nH]c1=O (centres undefined)	i
CCCCCNC(=O)Cc1cccs1	i
CCOc1ccc(CNC(=O)c2noc(C)c2Cn2nc(C)cc2C)cc1	i
Cc1ccc(NC(=O)Cc2csc(NC(=O)c3ccoc3C)n2)cc1C	i
CCc1nnc(NC(=O)Nc2cccc(Cl)c2)s1	i
CC(C)c1noc(-c2ccccc2OCC(=O)NC(C)c2ccc(Cl)cc2)n1 (centres undefined)	i
COc1ccc2cc(C3CN(Cc4nc(C(N)=O)no4)CCO3)ccc2c1 (centres undefined)	17.8µM*
CC1(c2ccccc2)N(Cc2ccccc2C#N)C(=O)OC12CCN(C(=O)Cc1cccc(F)c1)CC2 (centres undefined)	i
CC(NC(=O)CCc1cccs1)C1CCCO1 (centres undefined)	i
CNC(=O)c1cccc(-c2cnc(Nc3cccc(C(F)(F)F)c3)c3c2CCO3)c1	12.6µM*
c1cncc(CN2CCC(C3CCN(Cc4ccc[nH]4)C3)CC2)c1 (centres undefined)	14.1µM*
Cc1ccc(NC(=O)c2cc(Cl)ccc2F)cc1	i
CC(C)CCNC(=S)Nc1ccccc1	i
O=C(Cc1noc2ccccc12)N[C@H](C1CCNCC1)C1CC(O)C1 (some centres undefined)	i
COCC(=O)N1CCC(Oc2ccccc2C(=O)NCCc2ncccc2C)CC1	i
O=C(CCc1ncc(-c2ccccc2F)o1)NCCCN1CCOCC1	i
COc1ccc(C(=O)N2CCC3(CC2)NC(=O)N(c2ccccc2)N3)cc1F	i
SMILES	KDM5B inhibitor
O=C(NC1CCN(Cc2ccccc2)C1)c1nn(-c2ccccc2)c(=O)c2ccccc12 (centres undefined)	i
COc1cc(C)c(NC(=O)Cn2cnc3c2c(=O)n(C)c(=O)n3C)cc1OC	i
CCC1CCC(NC(=O)/C=C/c2ccccc2F)CC1 (centres undefined)	i
CCCOc1nccnc1NC1CCN(S(=O)(=O)CC)CC1	28.2µM*
CCC(C)c1ccc(NC(=O)CSc2nnc(-c3cc(-c4ccc(F)cc4)n[nH]3)n2N)cc1 (centres undefined)	i
O=C(NC(C1CC1)C1CC1)c1cncc(Br)c1	i
O=C(c1nc(-c2ccc(Cl)cc2)c2cnccn12)N1CCOCC1	31.6µM*
N#Cc1ccc(CNCc2cc(Br)cs2)cc1	i
CN1CCC(Oc2ncccc2C(=O)N(C)C)C1 (centres undefined)	i
CCC(C)NC(=O)/C(=C/c1ccccc1Cl)c1ccccc1 (centres undefined)	i
COc1cc(/C=C(/C#N)C(=O)C(C)C)cc(Br)c1O	i
CCCNC(=O)c1cccc2c1CCN2C(=O)Nc1ccc(OC)cc1	i
O=C(c1ccncc1)N1CCCN(Cc2cccnc2)c2ccccc21	i
COc1ccc(CC2CN(C(=O)c3ccsc3)CCO2)cc1 (centres undefined)	i
CC1(COc2ccc3[nH]ccc3c2)COc2ccc(C(=O)Nc3cccnc3)cc2N1 (centres undefined)	35.5µM*
COc1ccc(-c2nc(C)nc3c2CCN(Cc2ccnn2C)CC3)cc1	20µM*
Cc1ccc(C(O)Cn2ccn3nc(-c4ccc(F)cc4)cc3c2=O)cc1 (centres undefined)	14.1µM*
CC1CCC(=C(C#N)C(=O)NC2CC2)CC1 (centres undefined)	i
O=c1[nH]c(N2CCOCC2)nc2c1CCN(Cc1ccc(C(F)(F)F)cc1)CC2	i
CC(C)c1noc(-c2cccn3c(CNC(=O)C4CC4)nnc23)n1	28.2µM*
Cc1ccc(C2Cn3nnc(-c4noc(-c5c(F)cccc5F)n4)c3CO2)cc1 (centres undefined)	i
COC(=O)c1c(C)[nH]c(C(=O)N2CCCC2c2ccc(OC)c(OC)c2)c1C (centres undefined)	i
O=C(CCc1ccsc1)N(CC1CCOC1)C1CC1 (centres undefined)	i
Cc1ccc(C(=O)c2cccc([N+](=O)[O-])c2)cc1C	i
COc1cc(Cl)ccc1C(=O)N[C@@H]1CN(c2ccncn2)C[C@H]1CN(C)C	i
COc1ccccc1-c1c(C)nn2c(NC3CCCC3)cc(C)nc12	i
CC(C)c1nn(C)c(Cl)c1CNCc1ccc2c(c1)OCCO2	i
CCCCCCCCCCCCCCCCNC(=O)CC#N	i
Cc1noc(C)c1-c1cc2cc(CN(C)C)oc2c(-c2ccc([S+](C)(=O)[O-])cc2)n1	39.8µM*
